Source: PubChem BioAssay AID1159580 (chemical genetic matrix, 2015)
Several values for one entry are separate records, joined by “and”; a condition that tells them apart may be missing. Equal values may be shown once. In all, about 5,500 compounds went through this assay and about 2,000 (36%) were called active. About 18% were inconclusive and are not listed. Rule as the data show it: active = normalized growth mostly below about 0.91 (no sharp cut-off); inconclusive = no clear call, values can overlap the other calls; inactive = mostly above about 0.92. The list shows a part of the results.

Assay: chemical genetic growth profiling, strain panel (AID 1159580);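 also: tested at 20 µM; growth read once vehicle control cultures reached saturation at 30 °C; 1 = growth at the plate median or of vehicle wells; lower values mean less growth of the strain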
Conditions: S. cerevisiae deletion strains, growth OD

Measured: normalized growth

CCCCNc1ccc(C(=O)OCCN(C)C)cc1
active: locus YDR137W, strain rgp1, hits give low values 1.17 [resistant]
inactive: locus YAL013W, strain DEP1, hits give low values 1.01 | locus YAL021C, strain ccr4, hits give low values 0.978 | locus YAL026C, strain drs2, hits give low values 1.02 | locus YAL030W, strain snc1, hits give low values 0.999 | locus YAL040C, strain CLN3, hits give low values 0.929 | locus YBL061C, strain skt5, hits give low values 1.02 | locus YBR009C, strain hhf1, hits give low values 0.978 | locus YBR021W, strain FUR4, hits give low values 1.02 | locus YBR023C, strain chs3, hits give low values 1.01 | locus YBR171W, strain sec66, hits give low values 1.02 | locus YBR229C, strain ROT2, hits give low values 1.01 | locus YBR231C, strain swc5, hits give low values 1 | locus YBR279W, strain paf1, hits give low values 1.01 | locus YCL011C, strain gbp2, hits give low values 1.03 | locus YCL016C, strain dcc1, hits give low values 1.02 | locus YCL029C, strain bik1, hits give low values 1.01 | locus YCL061C, strain MRC1 (second series), hits give low values 1.01 | locus YCL069W, strain vba3, hits give low values 1.01 | locus YCR088W, strain abp1, hits give low values 1.01 | locus YDL005C, strain med2, hits give low values 1.01 | locus YDL035C, strain GPR1, hits give low values 1.01 | locus YDL040C, strain nat1, hits give low values 1.01 | locus YDL074C, strain BRE1, hits give low values 1.02 | locus YDL101C, strain DUN1, hits give low values 1.01 | locus YDL134C, strain PPH21, hits give low values 1.01 | locus YDL185W, strain tfp1, hits give low values 1.02 | locus YDL192W, strain arf1, hits give low values 1.01 | locus YDR001C, strain nth1, hits give low values 1.01 | locus YDR069C, strain doa4, hits give low values 0.991 | locus YDR101C, strain arx1, hits give low values 1.01 | locus YDR150W, strain NUM1, hits give low values 1.01 | locus YDR159W, strain sac3, hits give low values 1.01 | locus YDR162C, strain NBP2, hits give low values 0.998 | locus YDR195W, strain ref2 0.952 | locus YDR297W, strain sur2, hits give low values 1.02 | locus YDR318W, strain mcm21, hits give low values 1.02 | locus YDR334W, strain swr1, hits give low values 1.04 | locus YDR335W, strain msn5, hits give low values 1.04 | locus YDR363W, strain ESC2, hits give low values 1.01 | locus YDR388W, hits give low values 1.02 | locus YDR392W, strain spt3, hits give low values 1.09 | locus YDR502C, strain sam2, hits give low values 1 | locus YEL003W, strain gim4, hits give low values 1.01 | locus YEL037C, strain rad23, hits give low values 1.02 | locus YEL061C, strain CIN8 (second series), hits give low values 1.02 | locus YEL061C, strain CIN8, hits give low values 1.01 | locus YER002W, strain NOP16, hits give low values 0.995 | locus YER015W, strain faa2, hits give low values 1.01 | locus YER016W, strain bim1, hits give low values 1.02 | locus YER110C, hits give low values 1.02 | locus YER111C, strain swi4, hits give low values 1.01 | locus YER155C, strain BEM2 (second series), hits give low values 0.95 | locus YER155C, strain BEM2, hits give low values 0.999 | locus YER167W, strain BCK2, hits give low values 1.01 | locus YFR010W, strain ubp6, hits give low values 0.991 | locus YGL078C, strain dbp3, hits give low values 1.02 | locus YGL086W, strain mad1, hits give low values 0.997 | locus YGL167C, strain pmr1, hits give low values 1.01 | locus YGL173C, strain kem1, hits give low values 1 | locus YGL227W, strain vid30, hits give low values 1.01 | locus YGL240W, strain doc1, hits give low values 1.01 | locus YGL248W, strain PDE1, hits give low values 0.998 | locus YGL253W, strain hxk2, hits give low values 1.03 | locus YGR078C, strain PAC10, hits give low values 1.01 | locus YGR135W, strain pre9, hits give low values 1 | locus YGR229C, strain SMI1, hits give low values 1.03 | locus YGR252W, strain gcn5, hits give low values 0.915 | locus YHR013C, strain ard1, hits give low values 0.993 | locus YHR027C, strain rpn1, hits give low values 1.01 | locus YHR030C, strain SLT2, hits give low values 1.01 and 0.96 | locus YHR079C, strain IRE1 (second series), hits give low values 1.02 | locus YHR079C, strain IRE1, hits give low values 0.977 | locus YHR094C, strain hxt1, hits give low values 1.02 | locus YHR129C, strain ARP1, hits give low values 1 | locus YHR142W, strain chs7, hits give low values 1.06 | locus YHR200W, strain rpn10, hits give low values 1.02 | locus YIL066C, strain RNR3, hits give low values 1.01 | locus YIL073C, strain SPO22, hits give low values 1.04 | locus YIL125W, strain kgd1, hits give low values 1.02 | locus YIR030C, strain dcg1, hits give low values 1.02 | locus YJL092W, strain hpr5, hits give low values 1.02 | locus YJL095W, strain BCK1 (second series), hits give low values 1.02 | locus YJL095W, strain BCK1, hits give low values 0.991 and 0.961 | locus YJL115W, strain asf1, hits give low values 1.03 | locus YJL129C, strain trk1, hits give low values 1.01 | locus YJL134W, strain LCB3, hits give low values 1 | locus YJL154C, strain vps35, hits give low values 1.01 | locus YJL164C, strain tpk1, hits give low values 0.996 | locus YJL166W, strain qcr8, hits give low values 1.02 | locus YJL168C, strain set2, hits give low values 1.02 | locus YJL187C, strain SWE1 (second series), hits give low values 1.01 | locus YJR043C, strain POL32, hits give low values 1.02 | locus YJR066W, strain TOR1, hits give low values 0.926
